JMJD2A Tudor: qHTS Assay for Inhibitors of JMJD2A-Tudor Domain. 4.4% of 390,000 active. Potency, µM (series often up to 114 µM), usual class: inhibitors. Lysine-specific demethylase 4A (Homo sapiens), O75164. AlphaScreen JMJD2A-Tudor / H3K4me3 peptide binding. AID 504339, 2011; note: nearly all actives have a fitted effect of over 50% in size
PLK1 PBD inh: qHTS for Inhibitors of PLK1-PDB (polo-like kinase 1 - polo-box domain): Primary Screen; Plk1 PBD binding of FITC phosphopeptide, fluorescence polarization; Potency, µM, hits mostly inhibitors; 2.8% of 360,000 active; AID 720504, 2013; note: series mostly up to about 57 µM; nearly all actives have a fitted effect of over 65% in size
BAZ2B inh: qHTS Assay for Inhibitors of BAZ2B. AlphaScreen BAZ2B-H3K14Ac peptide displacement. Potency, µM (titrated, usually from 114 µM), most hits filed as inhibitors. 4.4% of 360,000 active. AID 504333, 2011; note: nearly all actives have a fitted effect of over 60% in size
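Inhibition is scored as reduced AlphaScreen emission. The BAZ2B/b-H3(5-23)K14Ac complex (50 nM each) in PBS pH 7.4, 0.01% Tween-20 meets compound (up to 110 uM) for 30 min at RT before bead addition.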
HP1b chromo inh: HTS for Inhibitors of HP1-beta Chromodomain Interactions with Methylated Histone Tails | 0.56% of 390,000 active | Potency, µM (series often up to 114 µM), hits mostly inhibitors | AlphaScreen HP1-beta / biotin-H3K9me3 peptide binding; note: nearly all actives have a fitted effect of over 70% in size
Target sequence (P83916 whole entry, looked up): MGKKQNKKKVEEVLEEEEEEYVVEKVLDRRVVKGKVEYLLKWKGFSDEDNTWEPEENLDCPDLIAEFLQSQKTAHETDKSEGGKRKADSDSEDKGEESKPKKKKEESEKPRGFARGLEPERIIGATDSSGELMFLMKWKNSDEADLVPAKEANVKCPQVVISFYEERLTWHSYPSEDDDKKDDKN
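AlphaScreen: HP1-beta (50 nM) preformed 30 min with biotin-H3(1-18)K9me3 peptide (50 nM) in PBS pH 7.4, 0.01% Tween-20. Compound added for 30 min at RT, then streptavidin donor/nickel chelate acceptor beads (10 ug/mL) for 30 min.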
VDR inh: Inhibitors of the vitamin D receptor (VDR): qHTS; Vitamin D3 receptor (Homo sapiens), P11473; VDR-SRC2-3 peptide fluorescence polarization, 2 h; Potency, µM, most hits filed as inhibitors; 0.93% of 400,000 active
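VDR–SRC2-3 interaction, FP format. Cmpds 23 nl via pintool, brief spin, 2 h ambient incubation.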
G9a inh: qHTS Assay for Inhibitors of Histone Lysine Methyltransferase G9a; Histone-lysine N-methyltransferase EHMT2 (Homo sapiens), Q96KQ7; 8.8% of 350,000 active; Potency, µM (series often up to 102 µM), most hits filed as inhibitors; AID 504332, 2011; G9a H3K9 monomethylation, AlphaScreen, 2 h; note: nearly all actives have a fitted effect of over 75% in size
Target sequence (Q96KQ7 913-1193 limits assumed): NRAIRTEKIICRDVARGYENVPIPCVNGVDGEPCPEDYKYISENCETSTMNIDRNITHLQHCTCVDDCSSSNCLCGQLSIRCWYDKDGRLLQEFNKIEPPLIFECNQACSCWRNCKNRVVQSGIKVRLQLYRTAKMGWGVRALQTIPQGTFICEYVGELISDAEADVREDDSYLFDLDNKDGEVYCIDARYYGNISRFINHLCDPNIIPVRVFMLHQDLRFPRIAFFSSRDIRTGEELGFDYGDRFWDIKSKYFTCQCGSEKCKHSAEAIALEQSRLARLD
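Enzyme 20 nM + cpd, 15 min RT; add b-H3K9 pep 500 nM / SAM 20 uM; 2 h RT; anti-H3K9me1 Ab 0.5 ug/mL + SA donor / anti-rabbit acceptor beads 20 ug/mL each, 10 min; AlphaScreen read.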
A number is an active result; [ ] = another dose, or the depositor's remark. Shown are actives, neighbours in structure and some others; about 11% of the full set was active somewhere. Calls come from the whole dose curve; as a rule, active = well fitted curve in the direction sought with a large enough effect; inconclusive = small, poorly fitted or top-dose-only effect, or another doubt; inactive = no such curve, though single readings can be large; an effect the other way counts as inactive or inconclusive.

For Cc1ccc(Sc2ccc([N+](=O)[O-])cc2[N+](=O)[O-])nc1 the results were JMJD2A Tudor inconclusive, PLK1 PBD inh inactive, BAZ2B inh 45µM, HP1b chromo inh inactive, VDR inh inactive and G9a inh inactive.
Screening CC(NC1=CC(=O)c2cccnc2C1=O)C(O)c1ccccc1 (stereo not drawn) returned JMJD2A Tudor 56µM, PLK1 PBD inh inconclusive, HP1b chromo inh inactive and VDR inh inconclusive.
For O=c1ccn([C@@H]2O[C@H](CNS(=O)(=O)C3CC3)[C@@H](O)[C@H]2O)c(=O)[nH]1 the results were JMJD2A Tudor inactive, PLK1 PBD inh inactive, HP1b chromo inh inactive and VDR inh inactive.
COc1cc2c(cc1[N+](=O)[O-])-c1ccc([N+](=O)[O-])cc1C2=NO was read as PLK1 PBD inh inactive.
`COc1cccc(NC(=O)C2(C)CCN2C(=O)CC2CC2)c1` (stereo not drawn) gave PLK1 PBD inh inactive.
O=C(c1ccnc(Cl)c1)N1CCCC(Nc2ccc(F)cc2)C1 (stereo not drawn) was read as JMJD2A Tudor inactive, PLK1 PBD inh inactive, BAZ2B inh inactive, HP1b chromo inh inactive, VDR inh inactive and G9a inh inactive.
Screening CCCC(NC(=O)Cc1c(C)c2cc3c(C)c(C)oc3c(C)c2oc1=O)C(=O)N[C@@H](Cc1ccccc1)C(=O)O (stereo partly drawn) returned JMJD2A Tudor 56.2µM, PLK1 PBD inh inconclusive, BAZ2B inh 50.1µM, HP1b chromo inh inconclusive, VDR inh inactive and G9a inh inactive[12.7 µM].
For COc1ccc(CCNC(=O)c2cc3c(=O)n4cccc(C)c4nc3s2)cc1OC the results were JMJD2A Tudor inactive, PLK1 PBD inh inactive, BAZ2B inh inactive, HP1b chromo inh inactive, VDR inh inactive and G9a inh 28.2µM.
Screening Cc1ccc2nc(NC(=O)c3nc(SCc4ccccc4C)ncc3Cl)sc2c1 returned JMJD2A Tudor inactive, BAZ2B inh inactive, HP1b chromo inh inactive, VDR inh inactive and G9a inh inactive.
Screening CSCCC(NC(=O)c1ccccc1Cl)C(=O)Nc1ccncc1 (stereo not drawn) returned JMJD2A Tudor inactive, PLK1 PBD inh inactive, BAZ2B inh inactive, HP1b chromo inh inactive, VDR inh inactive and G9a inh 40µM.
`O=C(Oc1ccc(Br)cc1C(=S)N1CCCC1)c1ccccc1F` gave JMJD2A Tudor inactive, PLK1 PBD inh 27µM, BAZ2B inh inactive, HP1b chromo inh inactive, VDR inh inactive and G9a inh 8.9µM.
`N/C(=N/O)c1ccccc1N1CCC(Cc2ccccc2)CC1` gave JMJD2A Tudor inconclusive, PLK1 PBD inh inactive, BAZ2B inh inactive, HP1b chromo inh inactive, VDR inh inactive and G9a inh inconclusive.
For COc1cc2c(cc1OC)C(c1ccc(-c3ccccc3Cl)o1)=NCC2 the results were JMJD2A Tudor inconclusive, PLK1 PBD inh inactive, BAZ2B inh 28µM, HP1b chromo inh inconclusive, VDR inh inactive and G9a inh 7.1µM.
Screening CC1CCN(C(=O)Cn2nnc(-c3ccc(C(C)C)cc3)n2)CC1 returned JMJD2A Tudor inactive, PLK1 PBD inh inactive, BAZ2B inh inactive, HP1b chromo inh inactive, VDR inh inactive and G9a inh inconclusive.
Screening CN(C)c1ncnc2ccc(-c3ccc4c(c3)OCO4)cc12 returned VDR inh inactive and G9a inh inactive[0.501 µM].
Screening CN(C)c1ccc(CN(CC2CCCO2)C(=O)COc2ccc(Cl)cc2)cc1 (stereo not drawn) returned JMJD2A Tudor 44.7µM, BAZ2B inh 31.6µM, HP1b chromo inh inconclusive, VDR inh inactive and G9a inh 14.1µM.
Screening Cc1cc(C)c2ccc(=S)[nH]c2n1 returned JMJD2A Tudor inactive, PLK1 PBD inh 15µM, BAZ2B inh inactive, HP1b chromo inh inactive, VDR inh inactive and G9a inh 8.9µM.
COc1ccc(CCNC(=O)c2ccc3c(c2)CCN3S(C)(=O)=O)cc1OC was read as JMJD2A Tudor inactive, BAZ2B inh inactive, HP1b chromo inh inactive, VDR inh inactive and G9a inh inactive.
`CCCCNC(=O)C1CCCN(S(=O)(=O)CCC)C1` (stereo not drawn) gave JMJD2A Tudor inactive, BAZ2B inh inactive, HP1b chromo inh inactive, VDR inh inactive and G9a inh inactive.
For Cc1[nH]c2ccccc2c1SCC(=O)O the results were JMJD2A Tudor inactive, PLK1 PBD inh inactive, BAZ2B inh inactive, HP1b chromo inh inactive, VDR inh inactive and G9a inh inconclusive.
`S=c1[nH]nc(-c2ccco2)n1/N=C/c1ccc(Cl)cc1` gave JMJD2A Tudor 40µM, PLK1 PBD inh inconclusive, BAZ2B inh inconclusive, HP1b chromo inh inconclusive, VDR inh inactive and G9a inh 1.3µM.
For COc1ccc2[nH]c(C)c(CCNC(=S)Nc3cc(C)cc(C)c3)c2c1 the results were JMJD2A Tudor 50.1µM, PLK1 PBD inh inactive, BAZ2B inh 28.2µM, HP1b chromo inh inconclusive, VDR inh inactive and G9a inh inactive.
Screening COc1ccc(C2=CC(c3ccco3)n3ncnc3N2)cc1 (stereo not drawn) returned JMJD2A Tudor inactive, PLK1 PBD inh 34µM, BAZ2B inh inconclusive, HP1b chromo inh inactive, VDR inh inactive and G9a inh 11µM.
Screening CC(=O)N(Cc1ccccn1)Cc1ccco1 returned JMJD2A Tudor inactive, PLK1 PBD inh inactive, BAZ2B inh inactive, HP1b chromo inh inactive and VDR inh inactive.
CCN1C(=O)[C@H]2[C@@H](c3ccc(-c4ccc(F)cc4)c(OC)c3)N[C@@](C)(C(=O)OC)[C@H]2C1=O was read as JMJD2A Tudor inconclusive, PLK1 PBD inh inactive, BAZ2B inh 56µM, HP1b chromo inh inactive, VDR inh inconclusive and G9a inh inconclusive.
Screening COc1ccc(OC)c(-c2nc(C(=O)NC3CCN(Cc4ccccc4)CC3)cc3c2[nH]c2ccccc23)c1 returned JMJD2A Tudor inconclusive, PLK1 PBD inh inactive, BAZ2B inh inconclusive, HP1b chromo inh inactive, VDR inh inactive and G9a inh inactive[12.7 µM].
`CC(=O)C1CCCN(C(=O)c2ccc3nc(Cc4cccc(Cl)c4)oc3c2)C1` (stereo not drawn) gave JMJD2A Tudor inactive, PLK1 PBD inh inactive, BAZ2B inh inactive, HP1b chromo inh inactive, VDR inh inactive and G9a inh inactive.
COc1ccc(N2C(=O)CC(Nc3cccc(C(C)=O)c3)C2=O)cc1OC (stereo not drawn) was read as JMJD2A Tudor inactive, PLK1 PBD inh inactive, BAZ2B inh inactive, HP1b chromo inh inactive, VDR inh inactive and G9a inh 18µM.
